In the supplement of paper PMC10981050 one finds cell viability data, which are given here for nine compounds.

In general, cell viability refers to a read-out of living cells in per cent, often relative to untreated cells.

The assay deals with K562. Description: cell viability relative to vehicle control; higher = less cytotoxic. The note with it: 10 µM; SRSF2 genotype: SRSF2 wt/wt. The procedure, abridged:
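Mutant clones made by CRISPR editing and their isogenic wild-type counterparts, from four leukaemia lines, were exposed to a single 10 µM dose of each library compound for 48 h. The supernatant was then removed and CellTiter-Glo luminescence was read. Viability was reported as percent of the on-plate vehicle control.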
`Cc1cc(C)c(-c2csc(NC(=O)c3ccccc3)n2)c(C)c1`: the cell viability is 51%. The same measure for `O=C(/C=C/c1ccc(O[C@@H]2O[C@H](CO)[C@@H](O)[C@H](O)[C@H]2O)cc1)c1ccc(O)cc1O` [Isoliquiritin]: 105%; for `COc1ccc(-c2oc3c(CC=C(C)C)c(O)cc(O)c3c(=O)c2O[C@@H]2O[C@@H](C)[C@H](O)[C@@H](O)[C@H]2O)cc1` [Baohuoside I]: 90.4%; for `CCCCCCCCCC(=O)N[C@@H](Cc1c[nH]c2ccccc12)C(=O)N[C@H](CC(N)=O)C(=O)N[C@@H](CC(=O)O)C(=O)N[C@@H]1C(=O)NCC(=O)N[C@@H](CCCN)C(=O)N[C@@H](CC(=O)O)C(=O)N[C@H](C)C(=O)N[C@@H](CC(=O)O)C(=O)NCC(=O)N[C@H](CO)C(=O)N[C@@H]([C@H](C)CC(=O)O)C(=O)N[C@@H](CC(=O)c2ccccc2N)C(=O)O[C@@H]1C` [Daptomycin]: 95%. The same measure for `c1ccc2occc2c1` [2,3-Benzofuran]: 99.1%; for `O=C(O)CC(C(=O)O)n1c(O)c(C2=c3cc(Br)ccc3=NC2=O)sc1=S` (centres undefined): 99.6%.

Regarding `CCN1CCN(c2cc3c(cc2F)c(=O)c(C(=O)O)cn3C2CC2)CC1` [Enrofloxacin], the cell viability worked out at 99.2%.

In the case of `COc1ccc2c(c1O)-c1c(O)c(OC)cc3c1[C@H](C2)[N+](C)(C)CC3` [Magnoflorine], the cell viability worked out at 101%. Regarding `CC(=O)OCC(=O)[C@@]1(O)CC[C@H]2[C@@H]3CCC4=CC(=O)CC[C@]4(C)[C@@]3(F)[C@@H](O)C[C@@]21C` [Fludrocortisone acetate], the cell viability amounted to 104%.
